In PubChem BioAssay (NCATS):
Where “and” joins values, the source holds several entries; their conditions need not be identical. Identical values can stand only once. Records with an inconclusive call do not appear. Calls of active or inactive are those of the source. Unless noted, the call rests on the fitted dose curve; in most records, active means well fitted curve in the direction sought with a large enough effect; inconclusive means small, poorly fitted or top-dose-only effect, or another doubt; inactive means no such curve, though single readings can be large; an effect the other way counts as inactive or inconclusive.

Key:
[1] = target: Guanine nucleotide-binding protein G(i) subunit alpha-1 (Homo sapiens) (UniProt P63096); assay: qHTS Assay for Inhibitors of RGS12 GoLoco Motif Activity (Green Fluorophore) (AID 879);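 further: 0% = labeled peptide with Gαi1 and full inhibition = labeled peptide alone without protein; negative values mean loss of peptide binding seen as reduced polarization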
Sequence of Guanine nucleotide-binding protein G(i) subunit alpha-1 (Homo sapiens) (P63096 whole entry, looked up): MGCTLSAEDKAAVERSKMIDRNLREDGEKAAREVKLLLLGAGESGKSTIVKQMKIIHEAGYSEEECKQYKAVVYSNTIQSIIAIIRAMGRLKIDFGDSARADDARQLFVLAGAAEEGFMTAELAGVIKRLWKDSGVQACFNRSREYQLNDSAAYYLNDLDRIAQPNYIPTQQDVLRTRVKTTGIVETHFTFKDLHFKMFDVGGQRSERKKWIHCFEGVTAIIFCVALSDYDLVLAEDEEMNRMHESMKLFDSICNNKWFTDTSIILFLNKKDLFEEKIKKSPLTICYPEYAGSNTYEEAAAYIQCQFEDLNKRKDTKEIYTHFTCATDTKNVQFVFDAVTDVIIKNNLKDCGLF
Procedure, shortened: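 Fluorescence polarization assay: 50 nM Gαi1 with 10 nM FITC-labeled RGS12 GoLoco peptide in 10 mM Tris pH 7.5, 150 mM NaCl, 0.1 mM GDP, 0.05% NP40, 10 min at room temperature with compound.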

[2] = target: Cytochrome P450 2C9 (Homo sapiens) (UniProt P11712); assay: qHTS Assay for Inhibitors and Substrates of Cytochrome P450 2C9 (AID 883); further: nearly all actives have a fitted effect of over 60% in size; further: potency means the concentration at half of the fitted maximal effect
Sequence of Cytochrome P450 2C9 (Homo sapiens) (P11712 whole entry, looked up): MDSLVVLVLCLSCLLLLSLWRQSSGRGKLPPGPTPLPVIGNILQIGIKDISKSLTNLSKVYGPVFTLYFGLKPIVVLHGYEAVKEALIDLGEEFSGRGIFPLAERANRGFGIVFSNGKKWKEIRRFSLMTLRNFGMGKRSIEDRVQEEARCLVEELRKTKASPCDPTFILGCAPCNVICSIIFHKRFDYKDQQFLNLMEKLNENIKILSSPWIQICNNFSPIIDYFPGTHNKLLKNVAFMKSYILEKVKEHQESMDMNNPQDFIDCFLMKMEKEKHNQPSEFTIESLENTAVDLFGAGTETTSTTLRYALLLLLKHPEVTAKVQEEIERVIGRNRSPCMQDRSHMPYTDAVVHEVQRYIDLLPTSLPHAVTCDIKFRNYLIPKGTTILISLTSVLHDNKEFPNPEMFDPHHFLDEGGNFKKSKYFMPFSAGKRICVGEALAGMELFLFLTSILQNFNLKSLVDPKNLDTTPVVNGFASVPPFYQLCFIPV
Procedure, shortened: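 A luminogenic readout tracked human CYP2C9 (10nM) converting deoxyluciferin (100uM, at KM) in 25mM KPO4 during 60 min at 37C with regenerated NADPH. Values normalized to 57uM sulphaphenazole as complete inhibition.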

[3] = target: Cytochrome P450 3A4 (Homo sapiens) (UniProt P08684); assay: qHTS Assay for Activators of Cytochrome P450 3A4 (AID 885); further: nearly all actives have a fitted effect of over 65% in size
Sequence of Cytochrome P450 3A4 (Homo sapiens) (P08684 whole entry, looked up): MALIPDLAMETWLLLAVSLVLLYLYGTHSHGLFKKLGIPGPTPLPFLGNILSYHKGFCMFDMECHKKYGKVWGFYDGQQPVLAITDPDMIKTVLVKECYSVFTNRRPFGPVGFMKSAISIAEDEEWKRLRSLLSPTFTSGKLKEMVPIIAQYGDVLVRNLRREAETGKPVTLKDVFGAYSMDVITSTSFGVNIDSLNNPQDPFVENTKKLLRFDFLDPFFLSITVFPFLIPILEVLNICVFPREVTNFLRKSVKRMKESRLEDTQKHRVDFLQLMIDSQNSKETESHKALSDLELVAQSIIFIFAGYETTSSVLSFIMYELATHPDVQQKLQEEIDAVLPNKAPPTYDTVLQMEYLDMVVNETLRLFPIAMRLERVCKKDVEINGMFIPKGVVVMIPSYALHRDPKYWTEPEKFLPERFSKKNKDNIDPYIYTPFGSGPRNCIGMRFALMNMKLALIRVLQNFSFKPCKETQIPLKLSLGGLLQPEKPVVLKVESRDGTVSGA
Procedure, shortened: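 Steps: enzyme/substrate mix dispensed; compound added, 10 min RT; NADPH regeneration solution added, 60 min RT; luciferin detection buffer stops reaction; 20 min later luminescence measured.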

[4] = target: Cytochrome P450 2D6 (Homo sapiens) (UniProt P10635); assay: qHTS Assay for Inhibitors and Substrates of Cytochrome P450 2D6 (AID 891); further: nearly all actives have a fitted effect of over 60% in size; further: potency means the concentration at half of the fitted maximal effect
Sequence of Cytochrome P450 2D6 (Homo sapiens) (P10635 whole entry, looked up): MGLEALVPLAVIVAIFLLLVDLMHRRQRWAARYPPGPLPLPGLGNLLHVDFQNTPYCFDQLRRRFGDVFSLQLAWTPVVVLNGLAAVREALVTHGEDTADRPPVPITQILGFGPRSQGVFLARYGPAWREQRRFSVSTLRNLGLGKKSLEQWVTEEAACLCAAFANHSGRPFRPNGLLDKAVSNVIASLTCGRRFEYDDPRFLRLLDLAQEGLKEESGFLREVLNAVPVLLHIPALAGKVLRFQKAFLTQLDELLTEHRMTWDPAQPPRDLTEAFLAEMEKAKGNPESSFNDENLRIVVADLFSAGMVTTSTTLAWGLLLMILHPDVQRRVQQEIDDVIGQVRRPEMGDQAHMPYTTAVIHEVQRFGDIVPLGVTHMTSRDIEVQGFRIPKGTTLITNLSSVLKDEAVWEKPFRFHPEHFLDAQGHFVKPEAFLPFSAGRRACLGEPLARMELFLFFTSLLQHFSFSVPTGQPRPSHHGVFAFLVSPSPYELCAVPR
Procedure, shortened: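 Human CYP2D6 (5 nM) with 30 uM Luciferin-ME EGE (at Km) in 100 mM KPO4, compound preincubated 10 min, then NADPH regeneration system for 60 min at room temperature. Luciferin read by luminescence; normalized to 1.43 uM quinidine.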

[5] = target: Muscarinic acetylcholine receptor M1 (Rattus norvegicus) (UniProt P08482); assay: qHTS Assay for Antagonists of Acetylcholine Muscarinic M1 Receptor: Kinetic Measurement of Intracellular Calcium Response (AID 943); further: nearly all actives have a fitted effect of over 75% in size
Sequence of Muscarinic acetylcholine receptor M1 (Rattus norvegicus) (P08482 whole entry, looked up): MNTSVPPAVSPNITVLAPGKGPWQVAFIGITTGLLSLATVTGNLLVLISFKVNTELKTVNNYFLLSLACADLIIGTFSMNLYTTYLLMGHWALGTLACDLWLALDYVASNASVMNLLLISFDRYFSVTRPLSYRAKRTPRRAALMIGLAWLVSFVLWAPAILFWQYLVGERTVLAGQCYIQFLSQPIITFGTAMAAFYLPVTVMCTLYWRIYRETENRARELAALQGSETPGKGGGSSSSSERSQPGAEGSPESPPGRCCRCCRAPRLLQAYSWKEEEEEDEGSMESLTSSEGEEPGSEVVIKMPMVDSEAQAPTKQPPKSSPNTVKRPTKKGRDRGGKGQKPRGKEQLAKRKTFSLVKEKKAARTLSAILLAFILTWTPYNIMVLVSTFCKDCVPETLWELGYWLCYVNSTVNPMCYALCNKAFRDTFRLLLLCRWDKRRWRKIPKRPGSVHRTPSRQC
Procedure, shortened: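 CHO cells expressing rat M1 receptor, Fluo-4 loaded, preincubated 10 min with compound, then stimulated with EC80 carbachol (100 nM final). Kinetic calcium fluorescence over 4 min; response taken as peak over basal signal.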

[6] = target: Muscarinic acetylcholine receptor M1 (Rattus norvegicus) (UniProt P08482); assay: qHTS Assay for Antagonists of Acetylcholine Muscarinic M1 Receptor: Measurement of IP-One Response (AID 944); further: nearly all actives have a fitted effect of over 75% in size; further: potency means the concentration at half of the fitted maximal effect
Procedure, shortened: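 CHO cells stably expressing rat M1, pretreated 10 min with compound, then stimulated 30 min with carbachol at EC80 (200 nM) in LiCl-containing buffer pH 7.4; IP1 accumulation read by HTRF competition (665/620 nm).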

[7] = target: Pyruvate kinase (Leishmania mexicana) (UniProt Q27686); assay: qHTS Validation Assay for Inhibitors of Leishmania Mexicana Pyruvate Kinase (AID 945);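 further: 0% = DMSO only neutral control wells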
Sequence of Pyruvate kinase (Leishmania mexicana) (Q27686 2-499 E452W): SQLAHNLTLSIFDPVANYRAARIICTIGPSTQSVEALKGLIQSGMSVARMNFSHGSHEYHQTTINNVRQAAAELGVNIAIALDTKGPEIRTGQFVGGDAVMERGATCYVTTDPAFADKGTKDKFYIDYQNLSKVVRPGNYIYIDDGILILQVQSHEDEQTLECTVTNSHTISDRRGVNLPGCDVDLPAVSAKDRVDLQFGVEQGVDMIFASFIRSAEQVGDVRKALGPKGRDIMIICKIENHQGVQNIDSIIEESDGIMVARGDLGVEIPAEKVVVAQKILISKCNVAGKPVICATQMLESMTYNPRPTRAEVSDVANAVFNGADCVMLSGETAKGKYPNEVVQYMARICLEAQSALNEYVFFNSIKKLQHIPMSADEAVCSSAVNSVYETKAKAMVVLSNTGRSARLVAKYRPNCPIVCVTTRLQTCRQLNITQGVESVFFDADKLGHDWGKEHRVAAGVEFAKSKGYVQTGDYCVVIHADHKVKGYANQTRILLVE
Procedure, shortened: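 Read-out: luminescence from PKLight stop/detection reagent, data normalized to DMSO. Reaction: 0.2 nM E451W LmPYK, 0.5 mM PEP, 0.1 mM ADP, pH 7.2, 1 h room temperature.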

[8] = Cellular Toxicity (caspase-3) Hek293 (AID 664); conditions: HEK293 caspase-3 activation, DMSO = 0%, 100 µM tamoxifen = 100%; at 92.2 µM (top of the series);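 further: cells exposed to compound for 16 h at 37 °C before readout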
Procedure, shortened: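 HEK293 cells in complete medium treated 16 h at 37 °C, then Caspase-Glo 3/7 luminescence read after 20 min at room temperature. Normalized to DMSO and 100 uM tamoxifen; AC50 from Hill fit of concentration-response.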

[9] = Cellular Toxicity (caspase-3) N2a (AID 665); conditions: Potency: caspase-3 activation;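 further: compound exposure lasted 16 h at 37 °C before readout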; further: potency means the concentration at half of the fitted maximal effect
Procedure, shortened: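 Mouse N2a neuroblastoma cells, 1500 per well, treated 16 h at 37 °C in complete medium; caspase-3/7 activity by Caspase-Glo luminescence after 1 h. Normalized to DMSO and 10 uM staurosporine; AC50 from Hill fits.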

[10] = Cellular Toxicity (caspase-3) NIH 3T3 (AID 666); further: potency means the concentration at half of the fitted maximal effect;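 on caspase-3 activation: 0% = DMSO basal and 100% = 100 µM tamoxifen stimulation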
Procedure, shortened: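 Mouse NIH 3T3 fibroblasts (1000/well) treated 16 h at 37 C; caspase-3/7 activity measured by Caspase-Glo 3/7 luminescence after 20 min. Normalized to DMSO and 100 uM tamoxifen; AC50 from Hill fits.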

[11] = Cellular Toxicity (caspase-3) Renal Proximal Tubule (AID 667); conditions: Potency: caspase-3 activation;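 further: cells exposed to compound for 16 hours at 37 °C before detection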; further: potency means the concentration at half of the fitted maximal effect;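 on caspase-3 activation: 0% = DMSO basal and 100% = 10 µM staurosporine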
Procedure, shortened: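 Luminescent caspase 3/7 signal from peptide-aminoluciferin cleavage measures apoptosis in freshly isolated rat kidney proximal tubule cells after 16 h compound exposure. Concentration-response data are normalized to DMSO and 10 uM staurosporine, and AC50 values come from Hill equation fits.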

[12] = target: Cytochrome P450 3A4 (Homo sapiens) (UniProt P08684); assay: qHTS Assay for Inhibitors and Substrates of Cytochrome P450 3A4 (AID 884); further: nearly all actives have a fitted effect of over 50% in size; further: potency means the concentration at half of the fitted maximal effect
Procedure, shortened: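 20 nM human CYP3A4 with 25 uM Luciferin-PPXE (at KM) in 200 mM KPO4, preincubated 10 min with compound; NADPH regeneration started a 60 min RT reaction. Luciferin detected by luminescence, normalized to 57 uM ketoconazole as full inhibition.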

[13] = Cell Viability - LYMP2-001 (AID 921); further: nearly all actives have a fitted effect of over 70% in size; further: potency means the concentration at half of the fitted maximal effect
Procedure, shortened: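 CellTiter-Glo luminescence (intracellular ATP) after 24 hr compound exposure at 37 C, 2500 lymphoblastoid cells/well in complete medium. AC50 fitted with standard Hill equation; tetraoctylammonium bromide positive control.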

[14] = Confirmation and Secondary Assay for Modulators of Hemoglobin Beta Chain Splicing at IVS2 654 locus (AID 910);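 further: per-well total GFP intensity by laser scanning cytometry after 2-day treatment; % of control where 0% means no effect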
Procedure, shortened: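 HeLa cells stably carrying EGFP interrupted by mutant beta-globin IVS2-654 intron (CMV-driven) were treated with compound for 2 days at 37C; corrected splicing was scored as total peak GFP intensity per well (488 nm excitation, 500-520 nm emission).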

[15] = Confirmation and Secondary Assay for Modulators of Hemoglobin Beta Chain Splicing at IVS2 705 locus (AID 930);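 further: HeLa cells stably expressing the EGFP-705 splicing reporter; GFP fluorescence per well restored by corrected splicing of the IVS2-705 intron in EGFP; % of control where 0% means no effect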
Procedure, shortened: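 Secondary splice-site specificity test uses HeLa expressing CMV-driven EGFP interrupted by IVS2-705; cells were treated 2 days at 37C with 500 nM antisense PNA as positive control.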

[16] = qHTS Assay for Identification of Small Molecule Antagonists for Thrombopoietin (TPO) Signaling Pathway (AID 918); conditions: TPO-dependent cell signaling reporter, antagonist mode; further: potency means the concentration at half of the fitted maximal effect; nearly all actives have a fitted effect of over 60% in size
Procedure, shortened: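 Murine Ba/F3 cells expressing human TPO receptor and a Glycoprotein IIb promoter-luciferase reporter, IL-3-starved overnight, treated with compound plus TPO at EC50 (26 pM final). After 24 h at 37 C, luminescence read to detect inhibitors.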

[17] = qHTS Assay for Identification of Small Molecule Antagonists for NFkB Signaling Pathway (AID 895; active means well fitted inhibition curve with a large enough effect in the signal ratio, with a control signal flat, not every such curve was filed as active; the % refers to the signal ratio; further: on the % scale 0 is the no-effect control and ±100 the full control effect)
Procedure, shortened: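 NFkB-bla ME-180 cervical carcinoma cells with beta-lactamase reporter under NFkB response element; compounds added, then TNF alpha at 10 pM final (EC50), 5 h at 37 C. LiveBLAzer substrate 2 h, room temperature; emission 460/530 nm at 405 nm excitation.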

O=c1[nH]c2cc([N+](=O)[O-])c([N+](=O)[O-])cc2[nH]c1=O
inactive: outcome [1] | Potency [2] | Potency [3] | Potency [4] | Potency [5] | Potency [6] | Potency [7]

CN(C)CCC(c1ccc(Cl)cc1)c1ccccn1 (stereo unspecified)
inactive: caspase-3 activation [8] 1.34% | Potency [9] | Potency [10] | Potency [11] | Potency [12] | Potency [13]

CCCOC(=O)c1ccc(O)cc1
inactive: caspase-3 activation [8] 0.939% and -1.18% | Potency [9] | Potency [10] | Potency [11] | Potency [13]

CN(C)c1ccc(C(=C2C=CC(=[N+](C)C)C=C2)c2ccccc2)cc1
active: caspase-3 activation [8] -9.3% | Potency [9] 79.4 nM | Potency [10] 1000 nM | Potency [11] 794 nM | Potency [13] 199 nM

CC(C)NCC(O)COc1cccc2ccccc12 (stereo unspecified)
inactive: caspase-3 activation [8] 0.268% | Potency [9] | Potency [10] | Potency [11] | Potency [12] | outcome [14] | Potency [13] | outcome [15]

Oc1ccccc1O
inactive: caspase-3 activation [8] 7.91% | Potency [9] | Potency [11] | outcome [1] | Potency [2] | Potency [4] | Potency [7]

COc1cc(CNC(=O)CCCC/C=C/C(C)C)ccc1O
inactive: caspase-3 activation [8] 0.218% | Potency [9] | Potency [10] | Potency [11] | Potency [3] | outcome [14] | Potency [13] | outcome [15]
active: Potency [12] 2510 nM

Nc1ccc(O)c(C(=O)O)c1
inactive: caspase-3 activation [8] 0.369% | Potency [9] | Potency [10] | Potency [11] | Potency [3] | Potency [13]

CN1CCC[C@H]1c1cccnc1
inactive: caspase-3 activation [8] 1.08% | Potency [9] | Potency [10] | Potency [11] | Potency [13]

O=C(O)c1cc(O)c(O)c(O)c1
inactive: caspase-3 activation [8] -9.64% | Potency [9] | Potency [10] | Potency [11] | Potency [12] | outcome [14] | Potency [13] | outcome [15]

Nc1ccc([N+](=O)[O-])cc1O
inactive: caspase-3 activation [8] -2.49% | Potency [9] | Potency [10] | Potency [11] | Potency [12] | Potency [13]

Nc1ccc(O)c([N+](=O)[O-])c1
inactive: caspase-3 activation [8] 0.408% | Potency [9] | Potency [10] | Potency [11] | Potency [12] | Potency [13]

c1cnc2c(c1)ccc1cccnc12
inactive: caspase-3 activation [8] -4.62% | Potency [9] | Potency [10] | Potency [11] | outcome [1] | Potency [2] | Potency [12] | Potency [4] | Potency [5] | Potency [6] | Potency [7]

N=C1N=C(N)c2cc3ccccc3cc21
active: Potency [13] 39800 nM
inactive: caspase-3 activation [8] 9.9% | Potency [11] | Potency [12]

CN(C)c1ccc(N=NS(=O)(=O)O)cc1
inactive: caspase-3 activation [8] -1.18% | Potency [9] | Potency [10] | Potency [11] | Potency [12] | Potency [13]

O=C1C(SCCO)=C(SCCO)C(=O)c2ccccc21
inactive: outcome [1] | Potency [3] | Potency [5] | Potency [7]
active: Potency [2] 12.6 µM and 5.01 µM | Potency [4] 7940 nM | Potency [16] 1260 nM | Potency [6] 10000 nM

O=c1cc(-c2ccccc2)oc2ccccc12
inactive: caspase-3 activation [8] -5.01% | Potency [9] | Potency [10] | Potency [11] | Potency [13]

C#C[C@]1(O)CC[C@H]2[C@@H]3CCc4cc(O)ccc4[C@H]3CC[C@@]21C
inactive: caspase-3 activation [8] -0.747% | Potency [9] | Potency [10] | Potency [11] | Potency [3] | Potency [13]

O=C(O)c1cc(=O)c2c(Cl)cc(Cl)cc2[nH]1
inactive: outcome [1] | Potency [2] | Potency [12] | Potency [4] | Potency [17] | outcome [14] | outcome [15] | Potency [7]

Cn1cc(C2=C(c3ccc(Cl)cc3Cl)C(=O)NC2=O)c2ccccc21
inactive: outcome [1] | Potency [3] | Potency [5] | Potency [6] | Potency [7]
active: Potency [2] 10 µM | Potency [12] 2000 nM

NCCO
inactive: caspase-3 activation [8] -4.95% | Potency [9] | Potency [10] | Potency [11] | Potency [12] | Potency [13]

CC1(C)S[C@@H]2[C@H](NC(=O)[C@H](N)c3ccccc3)C(=O)N2[C@H]1C(=O)O
inactive: caspase-3 activation [8] -0.638% | Potency [9] | Potency [10] | Potency [11] | Potency [13]

N#C/C(=C\c1ccc(O)c(O)c1)C(=O)NCc1ccccc1
inactive: outcome [1] | Potency [2] | Potency [3] | Potency [4] | Potency [5] | Potency [7]

O=C1CN(/N=C/c2ccc([N+](=O)[O-])o2)C(=O)N1
inactive: caspase-3 activation [8] -0.37% | Potency [9] | Potency [10] | Potency [11] | outcome [14] | Potency [13] | outcome [15]

CCCCCCCCCCCCCCCCCC(=O)O
inactive: caspase-3 activation [8] 0.144% | Potency [9] | Potency [10] | Potency [11] | Potency [12] | Potency [13]

S=c1[nH]c2ccccc2s1
inactive: caspase-3 activation [8] 1.33% | Potency [9] | Potency [10] | Potency [11] | outcome [14] | Potency [13] | outcome [15]

O=C(O)/C=C\C(=O)O
inactive: caspase-3 activation [8] -1.35% | Potency [9] | Potency [10] | Potency [11] | Potency [12] | Potency [13]
